# About 7,900 targets were measured; listed, in parts, are those with a hit and a random draw of the rest. About 0.6% of all pairs of compound and target were hits. A number with no mark means an inactive call.
# How the values were obtained:
# Assay in all cases: log2 fold change, soluble protein after heating vs DMSO (PISA); higher = thermal stabilisation; K562 cells, 10 uM, 30 min; active = over 0.2 and 3.5 SD of the protein, either way, in both replicates (recomputed)
# [1] = compound: CC1=C(C=C(C=C1)NC(=O)C2=CC(=CC=C2)C(C)(C)C#N)NC3=CC4=C(C=C3)N=CN(C4=O)C
# Outline: (§1)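 Values are thermal stability changes relative to control samples and are taken from duplicates. They are stated as log2 fold changes. Before quantification by TMTpro 16plex LC-MS/MS with equalised channel sums, K562 cells at 2×10^6 cells/mL were treated with 10 μM compound for 30 min, heated in aliquots for 3 min across 48°C-58°C, pooled, extracted in PBS with 0.5% NP-40 at 4°C, and centrifuged at 21,000xg for 90 min to give the soluble supernatant.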
# [2] = compound: CC1=C(C=C(C=C1)NC(=O)C2=CC(=CC=C2)N(C)C)NC(=O)C3=CC=C(C=C3)O
# Outline: as §1
# [3] = compound: CC1=CC=C(C=C1)SC2=C3C=C(SC3=CN=C2)C(=O)N
# Outline: as §1
# [4] = compound: CC1=NC(=CC=C1)C2=C(N=C(N2)C(C)(C)C)C3=CC4=NC=CN=C4C=C3
# Outline: as §1
# Nexturastat A = compound: CCCCN(Cc1ccc(C(=O)NO)cc1)C(=O)Nc1ccccc1 [Nexturastat A]
# Outline: as §1
# vemurafenib = compound: CCCS(=O)(=O)Nc1ccc(F)c(C(=O)c2c[nH]c3ncc(-c4ccc(Cl)cc4)cc23)c1F [vemurafenib]
# Outline: as §1
# [5] = compound: CCCS(=O)(=O)Nc1ccc(F)c(C(=O)c2c[nH]c3ncc(Cl)cc23)c1F
# Outline: as §1
# [6] = compound: CCCc1cc(C)[nH]c(=O)c1CNC(=O)c1cc(-c2ccnc(N3CCN(C)CC3)c2)cc2c1cnn2C(C)C
# Outline: as §1
# givinostat = compound: CCN(CC)Cc1ccc2cc(COC(=O)Nc3ccc(C(=O)NO)cc3)ccc2c1 [givinostat]
# Outline: as §1
# barasertib = compound: CCN(CCCOc1ccc2c(Nc3cc(CC(=O)Nc4cccc(F)c4)[nH]n3)ncnc2c1)CCOP(=O)(O)O [barasertib]
# Outline: as §1
# Sequence of UniProt O43513 (O43513 whole entry, looked up): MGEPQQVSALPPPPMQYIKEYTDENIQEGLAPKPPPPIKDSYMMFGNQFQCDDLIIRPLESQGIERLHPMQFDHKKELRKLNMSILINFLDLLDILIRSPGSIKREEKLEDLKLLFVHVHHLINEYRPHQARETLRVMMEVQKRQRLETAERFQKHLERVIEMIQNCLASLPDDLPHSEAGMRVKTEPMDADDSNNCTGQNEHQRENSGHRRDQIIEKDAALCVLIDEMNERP
# Sequence of UniProt P45984 (P45984 whole entry, looked up): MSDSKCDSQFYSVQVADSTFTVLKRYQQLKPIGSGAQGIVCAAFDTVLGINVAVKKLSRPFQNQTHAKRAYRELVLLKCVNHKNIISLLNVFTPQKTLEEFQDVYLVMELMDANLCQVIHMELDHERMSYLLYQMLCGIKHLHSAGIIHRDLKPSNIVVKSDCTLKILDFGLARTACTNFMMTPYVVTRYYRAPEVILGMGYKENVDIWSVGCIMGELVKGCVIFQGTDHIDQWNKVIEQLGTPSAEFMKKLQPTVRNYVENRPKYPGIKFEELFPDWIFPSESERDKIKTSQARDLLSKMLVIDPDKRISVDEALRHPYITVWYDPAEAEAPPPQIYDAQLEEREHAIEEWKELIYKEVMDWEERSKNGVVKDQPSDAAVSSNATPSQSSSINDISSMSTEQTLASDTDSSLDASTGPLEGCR
# Sequence of UniProt Q86UP2 (Q86UP2 whole entry, looked up): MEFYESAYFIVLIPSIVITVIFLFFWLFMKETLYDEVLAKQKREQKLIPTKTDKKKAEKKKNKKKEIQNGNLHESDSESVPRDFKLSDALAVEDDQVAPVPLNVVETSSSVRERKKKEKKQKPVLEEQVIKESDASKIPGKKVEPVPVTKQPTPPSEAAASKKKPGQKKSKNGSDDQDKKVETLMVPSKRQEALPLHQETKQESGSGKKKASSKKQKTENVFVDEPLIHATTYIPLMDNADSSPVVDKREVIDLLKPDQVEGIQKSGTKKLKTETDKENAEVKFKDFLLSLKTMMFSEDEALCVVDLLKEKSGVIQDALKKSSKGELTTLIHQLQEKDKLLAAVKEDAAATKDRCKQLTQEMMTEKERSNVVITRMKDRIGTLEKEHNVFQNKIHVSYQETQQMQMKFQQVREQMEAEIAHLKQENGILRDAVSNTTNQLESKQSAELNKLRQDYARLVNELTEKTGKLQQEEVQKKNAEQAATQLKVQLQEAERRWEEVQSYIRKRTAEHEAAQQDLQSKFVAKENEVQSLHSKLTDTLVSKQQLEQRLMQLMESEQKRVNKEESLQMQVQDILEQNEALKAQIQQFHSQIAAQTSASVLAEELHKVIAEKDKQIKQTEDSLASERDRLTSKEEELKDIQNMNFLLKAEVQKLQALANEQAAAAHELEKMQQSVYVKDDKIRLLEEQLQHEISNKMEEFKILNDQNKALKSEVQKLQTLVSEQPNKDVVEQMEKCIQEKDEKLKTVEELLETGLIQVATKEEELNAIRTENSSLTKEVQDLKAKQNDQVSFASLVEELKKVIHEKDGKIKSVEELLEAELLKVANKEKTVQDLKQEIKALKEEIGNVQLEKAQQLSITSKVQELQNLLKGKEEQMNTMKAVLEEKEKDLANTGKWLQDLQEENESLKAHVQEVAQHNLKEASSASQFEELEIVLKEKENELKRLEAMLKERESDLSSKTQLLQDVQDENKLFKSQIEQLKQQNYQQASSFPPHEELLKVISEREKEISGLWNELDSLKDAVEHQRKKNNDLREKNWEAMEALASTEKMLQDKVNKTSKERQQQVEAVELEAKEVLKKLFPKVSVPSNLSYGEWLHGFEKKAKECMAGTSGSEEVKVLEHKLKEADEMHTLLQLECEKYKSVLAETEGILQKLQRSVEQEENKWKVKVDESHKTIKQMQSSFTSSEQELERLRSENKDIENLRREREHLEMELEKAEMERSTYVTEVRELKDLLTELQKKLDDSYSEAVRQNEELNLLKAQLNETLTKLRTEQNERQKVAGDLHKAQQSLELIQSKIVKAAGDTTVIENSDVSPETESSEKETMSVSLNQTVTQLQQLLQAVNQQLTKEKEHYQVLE
# Sequence of UniProt P52333 (P52333 whole entry, looked up): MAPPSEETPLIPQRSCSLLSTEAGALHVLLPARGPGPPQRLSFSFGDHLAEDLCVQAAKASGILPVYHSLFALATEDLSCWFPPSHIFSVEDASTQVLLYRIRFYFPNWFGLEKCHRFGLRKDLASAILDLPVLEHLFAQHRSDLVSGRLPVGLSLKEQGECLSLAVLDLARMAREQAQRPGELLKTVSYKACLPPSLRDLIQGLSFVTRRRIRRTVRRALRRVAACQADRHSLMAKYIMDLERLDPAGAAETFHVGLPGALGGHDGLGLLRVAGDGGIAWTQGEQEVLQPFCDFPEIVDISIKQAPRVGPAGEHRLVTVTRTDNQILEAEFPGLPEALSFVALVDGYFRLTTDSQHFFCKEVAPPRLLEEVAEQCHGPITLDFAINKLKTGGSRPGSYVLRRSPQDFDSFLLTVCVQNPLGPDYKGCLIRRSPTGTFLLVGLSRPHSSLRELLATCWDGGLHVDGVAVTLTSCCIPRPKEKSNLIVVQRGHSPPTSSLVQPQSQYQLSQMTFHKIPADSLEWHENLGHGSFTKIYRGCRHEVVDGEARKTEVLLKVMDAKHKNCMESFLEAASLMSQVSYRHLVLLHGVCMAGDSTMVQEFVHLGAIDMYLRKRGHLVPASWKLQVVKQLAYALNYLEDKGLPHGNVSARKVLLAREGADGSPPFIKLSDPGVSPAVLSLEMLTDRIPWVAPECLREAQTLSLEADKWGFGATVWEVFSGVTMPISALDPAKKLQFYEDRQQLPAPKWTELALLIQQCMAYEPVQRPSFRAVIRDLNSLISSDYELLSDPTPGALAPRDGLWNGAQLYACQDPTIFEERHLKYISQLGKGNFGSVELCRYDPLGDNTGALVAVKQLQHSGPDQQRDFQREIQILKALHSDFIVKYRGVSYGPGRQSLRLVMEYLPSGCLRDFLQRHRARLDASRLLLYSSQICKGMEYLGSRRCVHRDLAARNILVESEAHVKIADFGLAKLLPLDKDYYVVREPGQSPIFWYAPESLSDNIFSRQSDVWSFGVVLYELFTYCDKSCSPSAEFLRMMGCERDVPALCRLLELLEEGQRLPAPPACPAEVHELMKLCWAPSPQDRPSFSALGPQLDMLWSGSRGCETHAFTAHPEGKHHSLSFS
# Sequence of UniProt Q9H1B7 (Q9H1B7 whole entry, looked up): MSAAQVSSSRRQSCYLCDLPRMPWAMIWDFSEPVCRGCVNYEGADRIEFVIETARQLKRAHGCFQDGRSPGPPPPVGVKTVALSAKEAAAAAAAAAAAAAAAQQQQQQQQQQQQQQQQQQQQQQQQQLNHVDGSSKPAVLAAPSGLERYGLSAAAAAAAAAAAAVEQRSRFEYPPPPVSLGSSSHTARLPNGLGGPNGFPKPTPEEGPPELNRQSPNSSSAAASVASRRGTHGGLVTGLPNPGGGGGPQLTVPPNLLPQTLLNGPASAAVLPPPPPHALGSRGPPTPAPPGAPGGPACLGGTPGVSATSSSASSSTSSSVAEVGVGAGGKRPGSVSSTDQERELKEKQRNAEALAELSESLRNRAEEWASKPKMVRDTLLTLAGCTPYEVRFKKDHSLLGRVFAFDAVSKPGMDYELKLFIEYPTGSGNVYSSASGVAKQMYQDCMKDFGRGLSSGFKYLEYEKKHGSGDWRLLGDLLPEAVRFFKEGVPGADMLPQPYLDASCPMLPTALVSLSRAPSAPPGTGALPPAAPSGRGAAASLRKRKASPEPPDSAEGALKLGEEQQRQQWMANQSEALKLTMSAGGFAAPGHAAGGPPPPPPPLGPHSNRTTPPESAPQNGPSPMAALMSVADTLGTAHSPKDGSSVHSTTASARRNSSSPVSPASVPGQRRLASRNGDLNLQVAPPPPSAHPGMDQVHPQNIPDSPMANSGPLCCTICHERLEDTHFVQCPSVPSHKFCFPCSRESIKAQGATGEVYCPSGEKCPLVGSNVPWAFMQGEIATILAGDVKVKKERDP
# Sequence of UniProt Q9NQX7 (Q9NQX7 whole entry, looked up): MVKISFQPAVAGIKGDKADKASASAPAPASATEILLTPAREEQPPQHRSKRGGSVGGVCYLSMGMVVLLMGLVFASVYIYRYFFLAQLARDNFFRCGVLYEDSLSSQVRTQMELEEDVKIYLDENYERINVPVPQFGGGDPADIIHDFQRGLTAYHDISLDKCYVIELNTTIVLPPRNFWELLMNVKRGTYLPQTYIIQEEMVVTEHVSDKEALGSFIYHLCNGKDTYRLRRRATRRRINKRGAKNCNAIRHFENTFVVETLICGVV
# Sequence of UniProt Q9HCC0 (Q9HCC0 whole entry, looked up): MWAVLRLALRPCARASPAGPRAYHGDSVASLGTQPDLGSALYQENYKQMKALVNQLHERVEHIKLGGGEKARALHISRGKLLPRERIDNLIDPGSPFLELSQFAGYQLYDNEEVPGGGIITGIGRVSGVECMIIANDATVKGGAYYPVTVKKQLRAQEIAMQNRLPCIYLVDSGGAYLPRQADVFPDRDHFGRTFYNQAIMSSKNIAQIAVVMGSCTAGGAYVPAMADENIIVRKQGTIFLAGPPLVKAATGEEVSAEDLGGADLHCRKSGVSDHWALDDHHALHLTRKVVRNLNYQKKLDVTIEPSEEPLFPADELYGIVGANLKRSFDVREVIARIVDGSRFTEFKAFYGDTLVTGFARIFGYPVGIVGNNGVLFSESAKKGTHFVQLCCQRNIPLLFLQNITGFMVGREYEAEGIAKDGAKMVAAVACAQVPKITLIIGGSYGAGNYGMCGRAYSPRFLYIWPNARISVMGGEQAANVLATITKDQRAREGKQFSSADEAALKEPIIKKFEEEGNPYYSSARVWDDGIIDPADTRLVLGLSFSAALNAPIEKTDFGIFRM
Target,log2 fold change [1],log2 fold change [2],log2 fold change [3],log2 fold change [4],log2 fold change (Nexturastat A),log2 fold change (vemurafenib),log2 fold change [5],log2 fold change [6],log2 fold change (givinostat),log2 fold change (barasertib)
MAP2K7 isoform 4 (UniProt O14733),-0.068,0.003,-0.008,0.009,-0.031,-0.01,0.009,-0.026,-0.019,0.016
JAK3 (UniProt P52333),-0.002,-0.056,0.066,0.099,-0.478 (active),-0.032,-0.029,0.016,-0.16,0.016
KEL (UniProt P23276),-0.004,-0.061,0.117,0.01,0.117,-0.009,-0.015,-0.014,-0.056,-0.029
KTN1 (UniProt Q86UP2),-0.071,-0.051,0.014,-0.002,0.141,0.012,0.027,0.034,0.022,0.033
MAP3K20 (UniProt Q9NYL2),-0.448 (active),-0.098,-0.014,0.03,0.062,-0.254,-0.163,0.022,-0.089,-0.02
LMNB1 (UniProt P20700),-0.019,0.027,-0.046,-0.012,-0.045,0.1,0.065,-0.029,0.002,0.021
MCCC2 (UniProt Q9HCC0),0.048,-0.028,0.026,0.04,-0.04,0.011,0.013,-0.028,-0.049,-0.02
MAPK9 (UniProt P45984),0,-0.011,-0.078,0.044,-0.057,-0.005,-0.07,0.034,0.038,-0.022
IRF2BPL (UniProt Q9H1B7),0.013,-0.006,0.015,0.068,0.038,0.014,0.049,0.008,0.05,-0.044
IKZF1 isoform 2 (UniProt Q13422),0.141,-0.068,,,,0.095,,-0.002,-0.135,-0.08
IKZF1 (UniProt Q13422),0.144,0.036,-0.007,0.041,-0.006,0.044,0.034,0.177,-0.018,-0.052
MAPK14 (UniProt Q16539),1.62 (active),0.615,0.111,0.022,,0.059,0.339,0.002,0.03,-0.029
ITM2C (UniProt Q9NQX7),0.096,0.004,0.187,,0.084,0.006,-0.014,,0.09,0.057
MAP3K20 isoform 2 (UniProt Q9NYL2),-0.375 (active),,-0.038,0.295,0.16,,0.044,-0.017,0.003,
KLHL18 (UniProt O94889),-0.068,-0.009,0.003,,-0.099,-0.05,-0.051,0.06,-0.049,0.11
LMNA (UniProt P02545),-0.023,0.095,-0.026,-0.002,-0.022,0.088,0.014,-0.027,0.014,-0.004
MFSD11 (UniProt O43934),-0.171,,0.038,0.013,-0.097,-0.012,0.039,-0.02,,0.013
MED7 (UniProt O43513),0.049,-0.023,-0.009,0.015,0.212,-0.021,-0.093,,-0.008,-0.149
"LRBA, A0A494BZW2",-0.082,0.06,-0.048,0.078,-0.264,,0.272,0.038,0.264,0.026
MED25 isoform 3 (UniProt Q71SY5),-0.033,0.022,-0.012,-0.014,,0.141,0.05,-0.083,0.105,0.019
MCM10 (UniProt Q7L590),0.209,,0.166,0.155,0.028,-0.016,0.217,-0.037,-0.065,-0.012
MAML1 (UniProt Q92585),-0.05,-0.035,,0.199,0.039,0.038,,,0.299,
MARK2 (UniProt E9PC69),-0.011,-0.018,0.094,0.06,0.025,-0.005,-0.034,,0.132,0.034

# Reference: the supplement of paper PMC10849652
